# PubChem BioAssay (NCATS)
# Results filed as inconclusive are left out. Where a call stands in place of a potency, no number is given. Calls of active or inactive are those of the source. Calls come from the whole dose curve; as a rule, active = well fitted curve in the direction sought with a large enough effect; inconclusive = small, poorly fitted or top-dose-only effect, or another doubt; inactive = no such curve, though single readings can be large; an effect the other way counts as inactive or inconclusive.
# Legend:
# [1] = qHTS of pediatric cancer cell lines to identify multiple opportunities for drug repurposing: Confirmatory screen for Saos-2 cells (AID 1347127); note: nearly all actives have a fitted effect of over 60% in size; note: potency is the fitted concentration of half-maximal effect
# In short: (§1)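 Cells (500-1,000/well) rested 5 h, then received compounds for 48 h; metabolically active cells were measured by CellTiter-Glo luminescence. Final concentrations spanned up to 46 µM (MIPE, 11-point) or 0.59 nM-46 µM (NPC, 8-point) in primary screens, 11-point in follow-ups.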
# [2] = qHTS of pediatric cancer cell lines to identify multiple opportunities for drug repurposing: Confirmatory screen for OHS-50 cells (AID 1347128);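 note: compound exposure lasted 48 h at 37 degrees C; nearly all actives have a fitted effect of over 55% in size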; note: potency is the fitted concentration of half-maximal effect
# In short: as §1
# [3] = qHTS of pediatric cancer cell lines to identify multiple opportunities for drug repurposing: Confirmatory screen for SK-N-SH cells (AID 1347129);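 note: cells exposed to compound for 48 h before viability read; nearly all actives have a fitted effect of over 60% in size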; note: potency is the fitted concentration of half-maximal effect
# In short: as §1
# [4] = target: N-terminal Xaa-Pro-Lys N-methyltransferase 1 (Homo sapiens) (UniProt Q9BV86); assay: qHTS Assay for Inhibitors of N-terminal methyltransferase 1 (NTMT1): LOPAC validation of the NTMT1 SAHH-coupled ThioGlo3 Assay (AID 1347143);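 note: SAH from peptide methylation measured as thiol fluorescence via SAHH coupling and ThioGlo3; nearly all actives have a fitted effect of over 70% in size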; note: potency is the fitted concentration of half-maximal effect
# Chain of N-terminal Xaa-Pro-Lys N-methyltransferase 1 (Homo sapiens) (Q9BV86 whole entry, looked up): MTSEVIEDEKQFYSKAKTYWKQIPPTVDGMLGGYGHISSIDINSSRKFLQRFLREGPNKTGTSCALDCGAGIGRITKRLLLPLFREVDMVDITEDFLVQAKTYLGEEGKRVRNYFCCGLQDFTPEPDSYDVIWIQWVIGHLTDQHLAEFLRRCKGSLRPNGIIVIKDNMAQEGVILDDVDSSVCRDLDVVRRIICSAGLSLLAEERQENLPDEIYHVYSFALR
# In short: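 NTMT1 125nM + cpds (various conc.), 1 min RT; add SAM 100uM/SAHH 10uM/ThioGlo3 15uM (addition mix). SAHH-coupled thiol detection, Ex340/Em450, t0 and 30 min RT; signal normalized to background. LOPAC 1280-cpd pilot.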
# [5] = test system: Zika virus NS2B-NS3 protease (unlinked); assay: Optimization of GU AMC qHTS for Zika virus inhibitors: Unlinked NS2B-NS3 protease assay (AID 1347151); note: series mostly up to about 52 µM; nearly all actives have a fitted effect of over 80% in size
# In short: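 Noncovalent complex of NS2B hydrophilic domain and NS3 protease domain, 25 nM final, in 10 mM Tris-HCl pH 8.0, 0.01% Tween 20. AMC fluorescence change over 15 min at room temperature was fitted to a 4-parameter Hill equation.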
# [6] = test system: Zika virus NS2B-NS3 protease; assay: Primary screen GU AMC qHTS for Zika virus inhibitors (AID 1347154); note: nearly all actives have a fitted effect of over 70% in size
# In short: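 Fluorogenic AMC-substrate cleavage by noncovalent NS2B-NS3 protease complex (25 nM, pH 8.0 Tris buffer with Tween 20) followed for 15 minutes at room temperature (~20% conversion). Percent inhibition from ex340/em450 signal change, fitted by 4-parameter Hill equation.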
compound,measurement,setting,value
CCC1(c2ccccc2)C(=O)NCNC1=O,Potency,[1],inactive
same,Potency,[2],inactive
same,Potency,[3],inactive
same,Potency,[4],inactive
same,Potency,[5],inactive
same,Potency,[6],inactive
CCCCc1oc2ccccc2c1C(=O)c1cc(I)c(OCCN(CC)CC)c(I)c1,Potency,[1],44.7 µM (active)
same,Potency,[2],44.7 µM (active)
same,Potency,[3],56.2 µM (active)
same,Potency,[6],inactive
CN(C)C(=O)C(CCN1CCC(O)(c2ccc(Cl)cc2)CC1)(c1ccccc1)c1ccccc1,Potency,[4],inactive
same,Potency,[5],inactive
same,Potency,[6],inactive
CC#C[C@]1(O)CC[C@H]2[C@@H]3CCC4=CC(=O)CCC4=C3[C@@H](c3ccc(N(C)C)cc3)C[C@@]21C,Potency,[4],11.2 µM (active)
same,Potency,[5],inactive
same,Potency,[6],inactive
CN(C)CCOC(c1ccccc1)c1ccccc1,Potency,[4],inactive
same,Potency,[5],inactive
same,Potency,[6],inactive
CN1C2CCC1CC(OC(=O)C(CO)c1ccccc1)C2 (stereo unspecified),Potency,[4],inactive
same,Potency,[5],inactive
same,Potency,[6],inactive
Cn1c(=O)c2c(ncn2C)n(C)c1=O,Potency,[4],inactive
same,Potency,[5],inactive
same,Potency,[6],inactive
Cc1ccc(-c2cc(C(F)(F)F)nn2-c2ccc(S(N)(=O)=O)cc2)cc1,Potency,[4],inactive
same,Potency,[5],inactive
same,Potency,[6],inactive
NC(=O)OCC(COC(N)=O)c1ccccc1,Potency,[4],inactive
same,Potency,[5],inactive
same,Potency,[6],inactive
CC(C)NCC(O)COc1ccc(CCOCC2CC2)cc1 (stereo unspecified),Potency,[4],inactive
same,Potency,[5],inactive
same,Potency,[6],inactive
Nc1nnc(-c2cccc(Cl)c2Cl)c(N)n1,Potency,[4],inactive
same,Potency,[5],inactive
same,Potency,[6],inactive
CC12CC3CC(C)(C1)CC(N)(C3)C2,Potency,[4],inactive
same,Potency,[5],inactive
same,Potency,[6],inactive
CCc1cccc2c3c([nH]c12)C(CC)(CC(=O)O)OCC3 (stereo unspecified),Potency,[4],inactive
same,Potency,[5],inactive
same,Potency,[6],inactive
Fc1ccc([C@@H]2CCNC[C@H]2COc2ccc3c(c2)OCO3)cc1,Potency,[4],inactive
same,Potency,[5],inactive
same,Potency,[6],inactive
Cn1c(=O)c2[nH]cnc2n(C)c1=O,Potency,[4],inactive
same,Potency,[5],inactive
same,Potency,[6],inactive
NC(CO)C(=O)NNCc1ccc(O)c(O)c1O (stereo unspecified),Potency,[4],8.91 µM (active)
same,Potency,[5],inactive
same,Potency,[6],inactive
CN(C)c1nc(N(C)C)nc(N(C)C)n1,Potency,[4],inactive
same,Potency,[5],inactive
same,Potency,[6],inactive
COc1ccc(C2CNC(=O)C2)cc1OC1CCCC1 (stereo unspecified),Potency,[4],inactive
same,Potency,[5],inactive
same,Potency,[6],inactive
COc1ccc(CCN(C)CCCC(C#N)(c2ccc(OC)c(OC)c2)C(C)C)cc1OC (stereo unspecified),Potency,[4],inactive
same,Potency,[5],inactive
same,Potency,[6],inactive
Cn1cnc2c1c(=O)[nH]c(=O)n2C,Potency,[4],inactive
same,Potency,[5],inactive
same,Potency,[6],inactive
NCCCCCC(=O)O,Potency,[4],inactive
same,Potency,[5],inactive
same,Potency,[6],inactive
O=C1N(c2ccccc2)c2ccccc2C1(Cc1ccncc1)Cc1ccncc1,Potency,[4],inactive
same,Potency,[5],inactive
same,Potency,[6],inactive
COc1ccc2c(c1)c(CC(=O)O)c(C)n2C(=O)c1ccc(Cl)cc1,Potency,[4],inactive
same,Potency,[5],inactive
same,Potency,[6],inactive
NCCS(=O)(=O)O,Potency,[4],inactive
same,Potency,[5],inactive
same,Potency,[6],inactive
CN(CCOc1ccc(NS(C)(=O)=O)cc1)CCc1ccc(NS(C)(=O)=O)cc1,Potency,[4],inactive
same,Potency,[5],inactive
same,Potency,[6],inactive
O=C(C1CCCCC1)N1CC(=O)N2CCc3ccccc3C2C1 (stereo unspecified),Potency,[4],inactive
same,Potency,[5],inactive
same,Potency,[6],inactive
CCOC(=O)c1ncn2c1CN(C)C(=O)c1cc(F)ccc1-2,Potency,[4],inactive
same,Potency,[5],inactive
same,Potency,[6],inactive
Nc1nc2c(ncn2COC(CO)CO)c(=O)[nH]1,Potency,[4],inactive
same,Potency,[5],inactive
same,Potency,[6],inactive
CC[N+](CC)(CC)CCOc1cccc(OCC[N+](CC)(CC)CC)c1OCC[N+](CC)(CC)CC,Potency,[4],44.7 µM (active)
same,Potency,[5],inactive
same,Potency,[6],inactive
O=c1[nH]cc(F)c(=O)[nH]1,Potency,[4],inactive
same,Potency,[5],inactive
same,Potency,[6],inactive
CC(C(=O)O)c1cccc(C(=O)c2ccccc2)c1 (stereo unspecified),Potency,[4],inactive
same,Potency,[5],inactive
same,Potency,[6],inactive
CCN1CCCC1CNC(=O)c1cc(S(=O)(=O)CC)c(N)cc1OC (stereo unspecified),Potency,[4],inactive
same,Potency,[5],inactive
same,Potency,[6],inactive
CCC1(C)CC(=O)NC1=O (stereo unspecified),Potency,[4],inactive
same,Potency,[5],inactive
same,Potency,[6],inactive
O=C(CCCN1CCC(O)(c2ccc(Cl)cc2)CC1)c1ccc(F)cc1,Potency,[4],inactive
same,Potency,[5],inactive
same,Potency,[6],inactive
NCCc1cnc[nH]1,Potency,[4],inactive
same,Potency,[5],inactive
same,Potency,[6],inactive
CN(C)CCC=C1c2ccccc2C=Cc2ccccc21,Potency,[4],inactive
same,Potency,[5],inactive
same,Potency,[6],inactive
OCCN1CCN(CCCN2c3ccccc3Sc3ccc(C(F)(F)F)cc32)CC1,Potency,[4],44.7 µM (active)
same,Potency,[5],inactive
same,Potency,[6],inactive
Cc1cc(C(C)(C)C)cc(C)c1CC1=NCCN1,Potency,[4],inactive
same,Potency,[5],inactive
same,Potency,[6],inactive
CN1CCC(=C2c3ccccc3C=Cc3ccccc32)CC1,Potency,[4],inactive
same,Potency,[5],inactive
same,Potency,[6],inactive
COc1ccccc1N1CCN(CC(O)COc2cccc3ccccc23)CC1 (stereo unspecified),Potency,[6],inactive
CC1(C)O[C@H]2CC(=O)OC[C@]23[C@H]2CC[C@@]4(C)[C@H](c5ccoc5)OC(=O)[C@H]5O[C@]54[C@]2(C)C(=O)C[C@@H]13,Potency,[6],inactive
C[C@](N)(Cc1ccc(O)c(O)c1)C(=O)O,Potency,[5],inactive
N[C@@H](Cc1c[nH]c2ccc(O)cc12)C(=O)O,Potency,[4],50.1 µM (active)
same,Potency,[6],inactive
